Bioassay records from PubChem.
The entries come from a sample that favours hits as a whole.
VCAM1 pot: TNF alpha stimulated VCAM1 expression potentiation. HUVEC TNFa-stimulated VCAM-1 immunofluorescence, high-content imaging; scaled per plate to unstimulated/TNFa-only wells. activation, % at 2 µM. 0.19% of 93,000 active. AID 808;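 active = activation above the screen mean plus 3 SD, with well images confirming the hit on visual review, cut at about 28% in these data, passing the limit was not always enough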;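 note: signal is the number of cytoplasmic VCAM-1 stained grains per positive cell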
VCAM1 pot conf: enhancers of VCAM1 induction in HUVEC – imaging, triplicate retest, confirmation. HUVEC TNFa-stimulated VCAM-1 immunofluorescence imaging. shares compounds with VCAM1 pot. 230 tested, under 10 active. AID 1034. activation, % at 2 µM;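 active = activation above 30% in triplicate retests at 2 µM, then confirmed by visual review of the well images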;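 note: scaled per plate between unstimulated and TNFa-stimulated DMSO control wells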
The depositor's hits bear a star; ? = inconclusive.

SMILES	VCAM1 pot	others
O=C(NCCCN1CCN(c2cccc(Cl)c2)CC1)c1ccc(N2CCCC2=O)cc1	-7
Cc1cccc(-c2nnn(CC/C(N)=N/O)n2)c1	17
Cc1ccc(Cl)cc1N1CCN(CC(=O)Nc2ccc(CN3CCCCC3)cc2)CC1	20
CC(C)(C)C(=O)OCc1cn(-c2ccccc2)nn1	-1
CCCOc1ccc(C(=O)N/N=C/c2ccc(-c3ccc(S(=O)(=O)Nc4ncccn4)cc3)o2)cc1	7
c1ccc(-c2nnc3sc(-c4ccncc4)nn23)cc1	-7
Cc1ccc(S(=O)(=O)NCc2nnc(SCC(=O)Nc3cccc(C)c3C)n2C)cc1	7
OC12CCCCC1C(c1ccc3c(c1)OCO3)N(Cc1cccc(F)c1)CC2 (stereo not drawn)	3
CCOc1ccc(-c2nc(C#N)c(NC3CC3)o2)cc1	-2
CS(=O)(=O)N(CC(=O)NCc1ccccc1Cl)Cc1ccccc1	-50
O=C(CSc1cccc2cccnc12)OCC(=O)c1ccccc1	-9
Cc1cc(Cl)ccc1NC(=O)CSc1nnc(Cc2cccs2)n1Cc1ccco1	0
COc1ccc(C)cc1NS(=O)(=O)c1ccc(NS(=O)(=O)c2ccc(NC(C)=O)cc2)cc1	2
CC(C)Cn1c(SCC(=O)NC(=O)NC2CCCC2)nc2ccccc21	-8
Cc1ccc(N2CC(C(=O)NCCc3ccc(S(N)(=O)=O)cc3)CC2=O)cc1 (stereo not drawn)	6
Cc1ccc(-c2nnc(SCC(C)C)n2C)cc1	-8
Cc1cccc(CCNC(=O)CN(C)S(=O)(=O)c2ccc3c(c2)c(=O)n(C)c(=O)n3C)c1	-1
CCOc1ccc2nc(N3CCCC(C(=O)N4CCN(CC)CC4)C3)sc2c1 (stereo not drawn)	0
CN=c1sc2ccccc2n1CC(O)COc1ccccc1 (stereo not drawn)	-75
CCCCCc1nnc(NC(=O)Cc2cccs2)s1	1
CC1CCN(C(=O)Cn2c(=O)n(CCc3ccccc3)c(=O)c3ccccc32)CC1	?	VCAM1 pot conf=-27
CCOc1ccccc1CNS(=O)(=O)c1ccc2c(c1)oc(=O)n2C	-8
O=C(CCc1ccccc1)Nc1ccccc1C(=O)NCc1ccco1	-1
CCCCOc1ccc(CSC(CC(=O)O)C(=O)O)cc1 (stereo not drawn)	-14
Cn1c(=O)[nH]c(=O)c2[nH]c(NCCCN3CCOCC3)nc21	22
SMILES	VCAM1 pot	others
CCOc1ccc(C(Nc2ccc(C)cc2)P2(=O)OCCCO2)cc1 (stereo not drawn)	-14
N#Cc1c2c(c(=S)n(-c3ccccc3)c1N)CCCC2	83*	VCAM1 pot conf=-8
COC(=O)C1C(=O)c2c([nH]c(C(=O)OC3CCCC3)c2C)CC1C (stereo not drawn)	-1
O=C(NCc1ccc(OC(F)(F)F)cc1)C1CC(c2ccccc2[N+](=O)[O-])=NO1 (stereo not drawn)	-1
Cc1cc(NC(=O)CSc2nnc(COc3cccc(C)c3C)n2Cc2ccco2)no1	10
CC(C)CCNC(=O)CSc1nnc(-c2ccc(S(=O)(=O)N3CCCC3)cc2)n1C	7
O=C(CSc1nnc2c3cc(F)ccc3nc(-c3ccccc3)n12)N1CCOCC1	-14
CCOC(=O)c1ccc(NC(=O)Nc2ccc(S(N)(=O)=O)cc2)cc1	2
CCOC(=O)CSc1nnc(CNc2ccc(Cl)cc2)n1Cc1ccccc1	-10
COc1ccccc1Nc1nnc(C)c(=O)[nH]1	5
CC1(C)C(c2cccs2)=[N+]([O-])C2(CCCCC/C2=N\NC(N)=S)N1O (stereo not drawn)	-4
CNC(=O)CSc1nnc(-c2cc(C)cc(C)c2)o1	1
Cn1c(Cc2ccccc2)nnc1SCC(=O)Nc1ccc2c(c1)OCO2	2
c1cncc(-c2nc(-c3ccc4c(c3)OCO4)cs2)c1	20
Cc1cc(NC(=O)CSc2nc(C(C)C)nc3sc4c(c23)CCCC4)no1	8
CN(C)CCCN1C(=O)CSC1c1ccccc1 (stereo not drawn)	-7
CC(C)N1CC(C(=O)Nc2ccc(Br)c(Cl)c2)CC1=O (stereo not drawn)	-5
Cn1ccnc1SCC(=O)Nc1ccc2ccccc2c1	32
CCOc1ccc(-c2nc(-c3cccnc3)no2)cc1	3
CCOC(=O)c1c(-c2ccc(Cl)cc2)cn2ccccc12	-4
c1ccc(-c2nnc(CSc3nncs3)o2)cc1	-93
O=C(Cn1cnc2ccccc2c1=O)N1CCN(Cc2ccc3c(c2)OCO3)CC1	-16
Cn1c(=O)[nH]c2sc3c(c2c1=O)CC(C)(C)OC3	7
O=C(CN1C(=O)CCS(=O)(=O)c2ccccc21)NCc1ccccc1	-24
CCN=C1SC(CC(=O)Nc2ccccc2)C(=O)N1CC (stereo not drawn)	-7
SMILES	VCAM1 pot	others
Cc1cc(C(F)(F)F)nn1CC(=O)Nc1ccc(Br)c2cccnc12	-6
COc1ccc(NC(=O)CCC(=O)Nc2nnc(C(F)(F)F)s2)c(OC)c1	-16
c1ccc(Cn2nnc(-c3ccccc3)n2)cc1	-19
COCc1cc(Sc2ccc(Br)cc2)nc(-c2ccccc2)n1	8
CC(C)c1ccc(NC(=O)c2ccc(Br)o2)cc1	1
COc1ccc(CCNC2CC(=O)N(C)C2=O)cc1OC (stereo not drawn)	-6
Cc1cccc(C(=O)N2c3ccccc3C(=O)OC2c2ccc3c(c2)OCO3)c1 (stereo not drawn)	-5
Cc1cc(C(=O)CSc2nnc(Cc3ccccc3)o2)c(C)n1Cc1ccc2c(c1)OCO2	54*	VCAM1 pot conf=-9
CC1(C)CC(=O)c2cnc(NCC3CCCO3)nc2C1 (stereo not drawn)	-10
O=C(Nc1ccccc1)c1nnsc1S(=O)c1ccc(Cl)cc1 (stereo not drawn)	-45
O=[n+]1c2c(n([O-])c3ccccc31)CCC2	-8
O=C1OC(Nc2ccc3ncccc3c2)c2ccccc21 (stereo not drawn)	-1
O=C(Nc1cc(Cl)cc(Cl)c1)C1CCC(=O)N1Cc1ccccc1Cl (stereo not drawn)	-3
CC1(C)Cc2c(sc(NC(=O)c3ccc(Br)o3)c2C#N)CO1	-2
Cc1nc(-c2cccc(-c3noc(C)n3)c2)no1	-37
Cc1oc(-c2ccccc2F)nc1CN1CCC(C(=O)NC2CC2)CC1	8
NC(=O)c1ccccc1OCCOCCOCCOc1ccccc1C(N)=O	18
O=S(=O)(CCc1nnc(-c2ccc(Br)cc2)o1)c1ccc(Cl)cc1	-11
COc1ccc(C)cc1S(=O)(=O)Nc1cccc(SC)c1	-51
CCOC(=O)c1cnc2c(-c3ccccc3)cnn2c1N	?	VCAM1 pot conf=-4
COCc1nc2ccccc2n1CCCOc1ccccc1	?	VCAM1 pot conf=-16
CCOC(=O)c1cnn(-c2nc(CC)nc3sc4c(c23)CCC4)c1N	-92
Cc1nc2ccccc2c2c1C(=O)N(CCC1=CCCCC1)C2=O	0
CNC(=S)N1N=C(c2ccc(Br)cc2)CC1c1ccc(Br)cc1 (stereo not drawn)	69*	VCAM1 pot conf=0
COC(=O)C1C(=O)C2=C(CC1C)NC(=O)CC2c1cccc(C)c1 (stereo not drawn)	-77
SMILES	VCAM1 pot	others
Cc1ccc(S(=O)(=O)Nc2cc(C(=O)NCCN3CCCC3)ccc2N2CCCCC2)cc1	-74
O=C(COC(=O)CNC(=O)C1CCCCC1)Nc1ccc2ccccc2c1	-4
O=C(CCCn1c(=S)[nH]c2ccccc2c1=O)N1CCCCC1	0
CCn1c(=O)cc(OCC(=O)NCc2ccco2)c2ccccc21	-72
Cc1nc(-c2cccnc2)sc1C(N)=O	-4
Cc1ccc(OCCNS(=O)(=O)c2cccs2)cc1	-4
